# According to PubChem BioAssay (Tox21):
# Results filed as inconclusive are left out. Activity calls are given as the source filed them. Unless noted, calls come from the whole dose curve; as a rule, active = well fitted activation curve with a large enough effect in the repeat runs; inconclusive = weak or mixed curves; inactive = flat fitted curve, though single readings scatter.
# Target: Androgen receptor (Homo sapiens) (UniProt P10275)
# Experiment: qHTS assay to identify small molecule agonists of the androgen receptor (AR) signaling pathway (AID 743036; active = well fitted activation curve with a large enough effect in the signal ratio in the repeat runs, with a control signal flat, not every such curve was filed as active; the % refers to the signal ratio)
# Conditions: HEK293 AR-UAS-bla GripTite, beta-lactamase FRET ratio, 16 h; series mostly up to 62.4 µM; activation: at the top concentration
# Method in brief: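 AR-UAS-bla HEK293 cells, plated 4 h before dosing, were treated with compound for 16 h at 37C. beta-Lactamase reporter read after 2 h with LiveBLAzer B/G FRET substrate at room temperature.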
# % is set by controls: 0 for no effect and ±100 for the full control effect.
# Androgen receptor (Homo sapiens), sequence (P10275 whole entry, looked up): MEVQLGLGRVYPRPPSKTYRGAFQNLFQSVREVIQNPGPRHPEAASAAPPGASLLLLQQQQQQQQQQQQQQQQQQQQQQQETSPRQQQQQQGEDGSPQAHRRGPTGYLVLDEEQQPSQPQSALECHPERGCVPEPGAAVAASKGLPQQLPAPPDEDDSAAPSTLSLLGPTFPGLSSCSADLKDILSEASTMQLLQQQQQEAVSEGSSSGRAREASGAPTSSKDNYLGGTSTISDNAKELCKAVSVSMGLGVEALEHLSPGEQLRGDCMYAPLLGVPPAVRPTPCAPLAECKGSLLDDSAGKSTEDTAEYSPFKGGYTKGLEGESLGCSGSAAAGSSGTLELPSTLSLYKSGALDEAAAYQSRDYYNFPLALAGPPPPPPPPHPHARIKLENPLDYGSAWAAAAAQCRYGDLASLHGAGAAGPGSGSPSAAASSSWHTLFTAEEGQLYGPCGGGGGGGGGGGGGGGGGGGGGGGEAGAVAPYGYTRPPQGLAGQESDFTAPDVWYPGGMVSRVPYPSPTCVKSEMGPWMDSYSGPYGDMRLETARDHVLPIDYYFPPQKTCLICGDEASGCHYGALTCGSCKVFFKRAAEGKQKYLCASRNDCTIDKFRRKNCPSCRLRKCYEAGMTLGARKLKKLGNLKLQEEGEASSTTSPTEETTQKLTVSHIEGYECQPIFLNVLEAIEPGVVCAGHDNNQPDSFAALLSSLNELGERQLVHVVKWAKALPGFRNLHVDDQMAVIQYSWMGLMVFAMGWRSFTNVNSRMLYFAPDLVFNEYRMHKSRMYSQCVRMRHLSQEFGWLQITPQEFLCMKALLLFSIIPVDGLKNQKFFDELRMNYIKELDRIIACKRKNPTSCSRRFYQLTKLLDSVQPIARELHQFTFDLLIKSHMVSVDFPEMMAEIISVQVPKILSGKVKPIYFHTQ
Compound,activation,Potency
CC(=O)Nc1ccc(N)cc1,4.05% [at 79.1 µM] (inactive),–
CCOC(=O)CC(=O)C(=O)OCC,-3.7% (inactive),–
C=CC(=C)CCCC(C)(C)OC(C)=O,0.003% (inactive),–
COc1cc2ncnc(Nc3ccc(F)c(Cl)c3)c2cc1OCCCN1CCOCC1,15% (inactive),–
CO[C@H]1C=CO[C@@]2(C)Oc3c(C)c(O)c4c(O)c(c5c(c4c3C2=O)=NC2(CCN(CC(C)C)CC2)N=5)NC(=O)/C(C)=C\C=C/[C@H](C)[C@H](O)[C@@H](C)[C@@H](O)[C@@H](C)[C@H](OC(C)=O)[C@@H]1C,–,inactive
Oc1ccc(Nc2ccccc2)cc1,-8.71% (inactive),–
CC1(C)C2=CCCC(C)(C)[C@]23CC[C@H]1C3,-1.37% (inactive),–
O=C(CCC1CCN(Cc2ccccc2)CC1)c1ccc2c(c1)NCCCC2,-1.54% (inactive),–
c1cnc2c(n1)CCCC2,7.25% (inactive),–
C[Si]1(C)O[Si](C)(C)O[Si](C)(C)O1,0% (inactive),–
CC(C)CCCC(=O)O,-5.12% (inactive),–
Nc1ccc(Cl)cc1[N+](=O)[O-],0.048% (inactive),–

# Target: Androgen receptor (Homo sapiens) (UniProt P10275)
# Experiment: qHTS assay to identify small molecule agonists of the androgen receptor (AR) signaling pathway using the MDA cell line (AID 743040; note: nearly all actives have a fitted effect of over 20% in size; note: potency is the fitted concentration of half-maximal effect)
# Conditions: MDA-kb2 AR-luc cells, MMTV luciferase, 16 h; series mostly up to 70.3 µM; activity change: at the top concentration
# Method in brief: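 Luciferase agonist assay: 16 h compound exposure at 37C without CO2 in MDA-kb2 AR-luc cells, whose MMTV promoter responds to both AR and GR. Luminescence measured after 30 min room-temperature incubation with ONE-Glo.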
Compound,activity change,Potency
Fc1ccccc1[C@@H](F)COC1CCC(Nc2ncnc3[nH]ncc23)CC1 (stereo partly drawn),-10.1% (inactive),–
CC(C)=CC=O,"2.1% [at 95 µM, stronger effect = higher value] (inactive)",–
CC(=O)Nc1ccc(N)cc1,"2.26% [at 95 µM, stronger effect = higher value] (inactive)",–
O=C(N/N=C/c1ccc([N+](=O)[O-])o1)c1ccc(O)cc1,"-12.2% [at 32.5 µM, stronger effect = higher value] (inactive)",–
CCOC(=O)CC(=O)C(=O)OCC,0.347% (inactive),–
CCCOC(=O)c1ccc(C(=O)OCCC)nc1,0.59% (inactive),–
C=CC(=C)CCCC(C)(C)OC(C)=O,5.71% (inactive),–
OCC1CC=CCC1 (stereo not drawn),2.42% (inactive),–
COc1cc2ncnc(Nc3ccc(F)c(Cl)c3)c2cc1OCCCN1CCOCC1,-10.6% (inactive),–
CO[C@H]1C=CO[C@@]2(C)Oc3c(C)c(O)c4c(O)c(c5c(c4c3C2=O)=NC2(CCN(CC(C)C)CC2)N=5)NC(=O)/C(C)=C\C=C/[C@H](C)[C@H](O)[C@@H](C)[C@@H](O)[C@@H](C)[C@H](OC(C)=O)[C@@H]1C,-5.49% (inactive),–
COc1cc2c(N3CCN(C(=O)Nc4ccc(OC(C)C)cc4)CC3)ncnc2cc1OCCCN1CCCCC1,-3.36% (inactive),–
CC(=O)[C@H]1CC[C@H]2[C@@H]3C=CC4=CC(=O)CC[C@@]4(C)[C@@H]3CC[C@]12C,–,9.02 µM (active)
CCCCCCCCCCCCCCC[C@H](O)[C@@H](N)CO,-0.0387% (inactive),–
Oc1ccc(Nc2ccccc2)cc1,-4.7% (inactive),–
CC1(C)C2=CCCC(C)(C)[C@]23CC[C@H]1C3,0.842% (inactive),–
O=C(CCC1CCN(Cc2ccccc2)CC1)c1ccc2c(c1)NCCCC2,-9.61% (inactive),–
CCc1cccc(N(C)C(N)=Nc2cccc3ccccc23)c1,-7.03% (inactive),–
c1cnc2c(n1)CCCC2,0.757% (inactive),–
C[Si]1(C)O[Si](C)(C)O[Si](C)(C)O1,1.79% (inactive),–
CC(C)CCCC(=O)O,0.566% (inactive),–
Nc1ccc(Cl)cc1[N+](=O)[O-],-2.03% (inactive),–
